In PubChem BioAssay AID1159580 (chemical genetic matrix, 2015):
Where “and” joins values, the source holds several entries; their conditions need not be identical. Equal entries are not always repeated. Out of some 5,500 compounds screened, about 2,000 (36%) were called active. Another 18% or so got no clear call; they are omitted. Rule as the data show it: active = normalized growth mostly below about 0.91 (no sharp cut-off); inconclusive = no clear call, values can overlap the other calls; inactive = mostly above about 0.92. This is one part of the list.

Assay: chemical genetic growth profiling, strain panel (AID 1159580);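 also: tested at 20 µM; growth read once vehicle control cultures reached saturation at 30 °C; 1 = growth at the plate median or of vehicle wells; lower values mean less growth of the strain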
Settings: S. cerevisiae deletion strains, growth OD

Measured: normalized growth

NS(=O)(=O)c1cc2c(cc1Cl)NC=NS2(=O)=O
inactive: locus YAL013W, strain DEP1, stronger effect = lower value 1 | locus YAL021C, strain ccr4, stronger effect = lower value 0.984 | locus YAL026C, strain drs2, stronger effect = lower value 1.01 | locus YAL030W, strain snc1, stronger effect = lower value 1 | locus YAL040C, strain CLN3, stronger effect = lower value 1 | locus YBL061C, strain skt5, stronger effect = lower value 1 | locus YBR009C, strain hhf1, stronger effect = lower value 0.983 | locus YBR021W, strain FUR4, stronger effect = lower value 1 | locus YBR023C, strain chs3, stronger effect = lower value 1 | locus YBR171W, strain sec66, stronger effect = lower value 1 | locus YBR229C, strain ROT2, stronger effect = lower value 1 | locus YBR231C, strain swc5, stronger effect = lower value 0.973 | locus YBR279W, strain paf1, stronger effect = lower value 0.997 | locus YCL011C, strain gbp2, stronger effect = lower value 1 | locus YCL016C, strain dcc1, stronger effect = lower value 0.999 | locus YCL029C, strain bik1, stronger effect = lower value 0.997 | locus YCL061C, strain MRC1 (second series), stronger effect = lower value 1 | locus YCL061C, strain MRC1, stronger effect = lower value 1.01 | locus YCL069W, strain vba3, stronger effect = lower value 1.01 | locus YCR088W, strain abp1, stronger effect = lower value 0.995 | locus YDL005C, strain med2, stronger effect = lower value 0.997 | locus YDL035C, strain GPR1, stronger effect = lower value 1.02 | locus YDL040C, strain nat1, stronger effect = lower value 1 | locus YDL074C, strain BRE1, stronger effect = lower value 1.01 | locus YDL101C, strain DUN1, stronger effect = lower value 1.01 | locus YDL134C, strain PPH21, stronger effect = lower value 1 | locus YDL185W, strain tfp1, stronger effect = lower value 0.974 | locus YDL192W, strain arf1, stronger effect = lower value 1 | locus YDR001C, strain nth1, stronger effect = lower value 1.03 | locus YDR069C, strain doa4, stronger effect = lower value 1 | locus YDR101C, strain arx1, stronger effect = lower value 0.996 | locus YDR137W, strain rgp1, stronger effect = lower value 0.999 | locus YDR150W, strain NUM1, stronger effect = lower value 1.01 | locus YDR159W, strain sac3, stronger effect = lower value 1 | locus YDR162C, strain NBP2, stronger effect = lower value 1.02 | locus YDR195W, strain ref2 0.93 | locus YDR297W, strain sur2, stronger effect = lower value 1 | locus YDR318W, strain mcm21, stronger effect = lower value 1 | locus YDR334W, strain swr1, stronger effect = lower value 1 | locus YDR335W, strain msn5, stronger effect = lower value 1.02 | locus YDR388W, stronger effect = lower value 0.997 | locus YDR392W, strain spt3, stronger effect = lower value 1 | locus YDR502C, strain sam2, stronger effect = lower value 1.01 | locus YEL003W, strain gim4, stronger effect = lower value 0.99 | locus YEL037C, strain rad23, stronger effect = lower value 0.999 | locus YEL061C, strain CIN8 (second series), stronger effect = lower value 1.02 | locus YEL061C, strain CIN8, stronger effect = lower value 1 | locus YER002W, strain NOP16, stronger effect = lower value 0.975 | locus YER015W, strain faa2, stronger effect = lower value 1.01 | locus YER016W, strain bim1, stronger effect = lower value 1.01 | locus YER110C, stronger effect = lower value 0.986 | locus YER111C, strain swi4, stronger effect = lower value 0.99 | locus YER155C, strain BEM2 (second series), stronger effect = lower value 0.963 | locus YER155C, strain BEM2, stronger effect = lower value 1 | locus YER167W, strain BCK2, stronger effect = lower value 1.03 | locus YFR010W, strain ubp6, stronger effect = lower value 1.02 | locus YGL078C, strain dbp3, stronger effect = lower value 1 | locus YGL086W, strain mad1, stronger effect = lower value 1 | locus YGL167C, strain pmr1, stronger effect = lower value 0.993 | locus YGL173C, strain kem1, stronger effect = lower value 0.989 | locus YGL227W, strain vid30, stronger effect = lower value 0.988 | locus YGL240W, strain doc1, stronger effect = lower value 0.988 | locus YGL248W, strain PDE1, stronger effect = lower value 1.01 | locus YGL253W, strain hxk2, stronger effect = lower value 1.03 | locus YGR078C, strain PAC10, stronger effect = lower value 1.01 | locus YGR135W, strain pre9, stronger effect = lower value 0.998 | locus YGR229C, strain SMI1, stronger effect = lower value 1.02 | locus YGR252W, strain gcn5, stronger effect = lower value 1.02 | locus YHR013C, strain ard1, stronger effect = lower value 0.966 | locus YHR027C, strain rpn1, stronger effect = lower value 1 | locus YHR030C, strain SLT2, stronger effect = lower value 1.01 and 0.954 | locus YHR079C, strain IRE1 (second series), stronger effect = lower value 1 | locus YHR079C, strain IRE1, stronger effect = lower value 0.965 | locus YHR094C, strain hxt1, stronger effect = lower value 0.995 | locus YHR129C, strain ARP1, stronger effect = lower value 1 | locus YHR142W, strain chs7, stronger effect = lower value 1.02 | locus YHR200W, strain rpn10, stronger effect = lower value 0.993 | locus YIL066C, strain RNR3, stronger effect = lower value 1.02 | locus YIL073C, strain SPO22, stronger effect = lower value 1.03 | locus YIL125W, strain kgd1, stronger effect = lower value 1 | locus YIR030C, strain dcg1, stronger effect = lower value 0.99 | locus YJL092W, strain hpr5, stronger effect = lower value 1.01 | locus YJL095W, strain BCK1 (second series), stronger effect = lower value 1 | locus YJL095W, strain BCK1, stronger effect = lower value 1.02 and 0.975 | locus YJL115W, strain asf1, stronger effect = lower value 1.01 | locus YJL129C, strain trk1, stronger effect = lower value 1.02 | locus YJL134W, strain LCB3, stronger effect = lower value 1 | locus YJL154C, strain vps35, stronger effect = lower value 0.989 | locus YJL164C, strain tpk1, stronger effect = lower value 1 | locus YJL166W, strain qcr8, stronger effect = lower value 0.985 | locus YJL168C, strain set2, stronger effect = lower value 0.995 | locus YJL187C, strain SWE1 (second series), stronger effect = lower value 1.03 | locus YJL187C, strain SWE1, stronger effect = lower value 1.01 | locus YJR043C, strain POL32, stronger effect = lower value 0.996 | locus YJR066W, strain TOR1, stronger effect = lower value 0.973
